Data taken from PubChem BioAssay.

Assay: PSAC antagonists in infected red cells, primary screen, cell-based, P. falciparum Indochina, OD700, 2 h (AID 1155);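 also: lysis reports solute entry through the parasite surface anion channel PSAC; channel blockers reduce lysis of infected cells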
Settings: P. falciparum Indochina infected erythrocytes, osmotic lysis OD700; higher = more signal, called active from +8 up or from −8 down

z-score, inactive:
CCOC(=O)CCN1C(=O)[C@H]2[C@H]3[C@H](O)[C@H](O)CC(=NNC(=O)OCc4ccccc4)[C@@H]3CC[C@H]2C1=O -0.37
CC(C)(C)N1C(=O)[C@H]2[C@H]3[C@H](O)[C@H](O)CC(=NOCc4ccccc4)[C@H]3CC[C@H]2C1=O 0.54
C[C@H]1COC(=O)[C@@H]2CCCN2C(=O)[C@@H](C)COC(=O)[C@H](Cc2ccccc2)NC1=O -0.29
O=C1[C@H]2[C@H]3[C@H](O)[C@H](O)CC(=NO[C@@H]4O[C@H](CO)[C@@H](O)[C@H](O)[C@H]4O)[C@H]3CC[C@H]2C(=O)N1c1cccc(Oc2ccccc2)c1 0.452
CC(C)=CCCC(C)=CCON=C1C[C@@H](O)[C@@H](O)[C@@H]2[C@@H]3C(=O)N(Cc4ccccc4)C(=O)[C@@H]3CC[C@H]12 -0.206
CC(C)(C)N1C(=O)[C@H]2[C@H]3[C@H](O)[C@H](O)CC(=O)[C@H]3CC[C@H]2C1=O 0.499
COc1ccc(O[C@H]2C=C[C@@H](c3ccccc3)O[C@@H]2COC(=O)CCC(C)=NO[C@@H]2O[C@H](COC(C)=O)[C@@H](OC(C)=O)[C@H](OC(C)=O)[C@H]2OC(C)=O)cc1 0.583
COc1ccc(COC(=O)NN=C2C[C@@H](O)[C@@H](O)[C@@H]3[C@@H]4C(=O)N(Cc5ccccc5)C(=O)[C@@H]4CC[C@H]23)cc1 0.507
COc1cc(O)c(C(=O)C=Cc2ccc3c(c2)OCO3)c(OC)c1 2.42
C#CCCCON=C1C[C@@H](O)[C@@H](O)[C@@H]2[C@@H]3C(=O)N(C(C)(C)C)C(=O)[C@@H]3CC[C@H]12 0.371
O=C(NN=C1C[C@@H](O)[C@@H](O)[C@@H]2[C@@H]3C(=O)N(C[C@@H]4CCCO4)C(=O)[C@@H]3CC[C@H]12)OCc1ccccc1 0.278
COc1cccc([C@H]2Oc3ccc(OC)cc3C(=NO[C@@H](C)c3cn([C@H](CO)Cc4ccccc4)nn3)[C@@H]2O)c1 0.41
O=C1[C@H]2[C@H]3[C@H](O)[C@H](O)CC(=NOCc4ccccc4)[C@H]3CC[C@H]2C(=O)N1Cc1ccc2c(c1)OCO2 2.12
CC(C)CON=C1C[C@@H](O)[C@@H](O)[C@@H]2[C@@H]3C(=O)N(C4CCCCC4)C(=O)[C@@H]3CC[C@H]12 0.193
CC(C)(C)N1C(=O)[C@H]2[C@H]3[C@H](O)[C@H](O)CC(=NO[C@@H]4O[C@H](CO)[C@@H](O)[C@H](O)[C@H]4O)[C@H]3CC[C@H]2C1=O 1.46
COC(=O)[C@H](C)NC(=O)CCC1CC(OC(=O)NCCc2ccc(F)cc2)CC2(CCCC(COC(=O)NCCC(C)C)O2)O1 (some centres undefined) 4.7
CC(=O)Nc1ccc([C@@H]2N[C@H](C(=O)O)CC[C@H]2C)cc1 0.182
COc1ccc(O[C@H]2C=C[C@@H](c3ccccc3)O[C@@H]2CON=C(C)C)cc1 -0.0779
CO[C@H]1COC(=O)[C@@H](Cc2ccccc2)NC(=O)[C@@H](C)COC(=O)CCC[C@@H]1C -1.66
CCOC(=O)NN=C1C[C@@H](O)[C@@H](O)[C@@H]2[C@@H]3C(=O)N([C@@H](C)c4ccccc4)C(=O)[C@@H]3CC[C@H]12 0.452
CO[C@H]1COC(=O)CCC[C@@H](C)[C@H](OC)COC(=O)[C@@H]2CCCN2C(=O)CC=C[C@@H]1C -1.08
COc1cccc([C@H]2Oc3ccc(OC)cc3C(=NOC(C)CN3CCCCc4nc(C)c(C)cc43)[C@@H]2O)c1 (some centres undefined) 0.59
O=C1[C@H]2[C@H]3[C@H](O)[C@H](O)CC(=NOC[C@@H](O)COCc4ccco4)[C@H]3CC[C@H]2C(=O)N1Cc1ccccc1 -0.599
COc1cccc([C@H]2Oc3ccc(OC)cc3C(=NOC[C@@H](O)[C@H]3O[C@@H]4OC(C)(C)O[C@@H]4[C@H]3O)[C@@H]2O)c1 0.458
Cn1c(=O)n2n(c1=O)[C@H]1[C@H](O)[C@@H]3O[C@@H]3C(=NOCc3ccccc3)[C@H]1CC2 0.0184

Assay: osmotic lysis modulators in infected erythrocytes, primary screen, PSAC antagonist project, cell-based, P. falciparum Indochina, OD700, 3 h (AID 1156)
Settings: higher = more signal, called active from +8 up or from −8 down

z-score, inactive:
CCOC(=O)[C@H](CC(C)C)NC(=O)CCC1CC(OC(=O)NCc2cccc3ccccc23)CC2(CCCC(COC(=O)NCCC(C)C)O2)O1 (some centres undefined) -0.861
CCOC(=O)[C@H](CC(C)C)NC(=O)CCC1CC(OC(=O)NCc2cccc3ccccc23)CC2(CCCC(COC(=O)NCC3CCCCC3)O2)O1 (some centres undefined) 0.552
CCC=CCCC(OC(=O)c1ccc(Br)cc1)C1=CCCCC1=O (centres undefined) -0.0019
Cc1cc2c(nc1C)CCCCN2CC(C)ON=C[C@@H](C)[C@H](OCc1ccccc1)C(C)C (some centres undefined) 0.472
CCOC(=O)[C@H](Cc1ccccc1)NC(=O)CCC1CC(OC(=O)NCc2cccc3ccccc23)CC2(CCCC(COC(=O)NCCC(C)C)O2)O1 (some centres undefined) -2.04
Cc1ccc(S(=O)(=O)n2c3ccccc3c3nnc(C(=O)c4ccccc4)nc32)cc1 -0.0784
COC(=O)NCC=Cc1nc(CCCO)co1 -0.304
Cc1ccc(S(=O)(=O)N[C@H]2COC(=O)CC=C[C@H](C)[C@@H](NS(=O)(=O)c3ccc(C)cc3)COC(=O)CC=C[C@@H]2C)cc1 0.654
O=C1[C@H]2[C@H]3[C@H](O)[C@H](O)CC(=NOCc4ccccc4)[C@@H]3CC[C@H]2C(=O)N1C[C@@H]1CCCO1 -0.335
CCCCC#C[C@@H]1C=C[C@H](OC(C)=O)[C@@H](COC(C)=O)O1 -0.89
Cc1cc2c(nc1C)CCCN2CC(O)CN1CCCc2nc(C)c(C)cc21 0.249
C#CCCCON=C1C[C@@H](O)[C@@H](O)[C@@H]2[C@@H]3C(=O)N(CC)C(=O)[C@@H]3CC[C@@H]12 -0.26
CCOC(=O)CCN1C(=O)[C@H]2[C@H]3[C@H](O)[C@H](O)CC(=NNC(=O)OCc4ccccc4)[C@@H]3CC[C@H]2C1=O -0.371
CC(C)(C)N1C(=O)[C@H]2[C@H]3[C@H](O)[C@H](O)CC(=NOCc4ccccc4)[C@H]3CC[C@H]2C1=O -0.408
C[C@H]1COC(=O)[C@@H]2CCCN2C(=O)[C@@H](C)COC(=O)[C@H](Cc2ccccc2)NC1=O 0.968
O=C1[C@H]2[C@H]3[C@H](O)[C@H](O)CC(=NO[C@@H]4O[C@H](CO)[C@@H](O)[C@H](O)[C@H]4O)[C@H]3CC[C@H]2C(=O)N1c1cccc(Oc2ccccc2)c1 0.253
CC(C)=CCCC(C)=CCON=C1C[C@@H](O)[C@@H](O)[C@@H]2[C@@H]3C(=O)N(Cc4ccccc4)C(=O)[C@@H]3CC[C@H]12 0.957
CC(C)(C)N1C(=O)[C@H]2[C@H]3[C@H](O)[C@H](O)CC(=O)[C@H]3CC[C@H]2C1=O -0.933
COc1ccc(O[C@H]2C=C[C@@H](c3ccccc3)O[C@@H]2COC(=O)CCC(C)=NO[C@@H]2O[C@H](COC(C)=O)[C@@H](OC(C)=O)[C@H](OC(C)=O)[C@H]2OC(C)=O)cc1 1.1
COc1ccc(COC(=O)NN=C2C[C@@H](O)[C@@H](O)[C@@H]3[C@@H]4C(=O)N(Cc5ccccc5)C(=O)[C@@H]4CC[C@H]23)cc1 -1.3
COc1cc(O)c(C(=O)C=Cc2ccc3c(c2)OCO3)c(OC)c1 0.484
C#CCCCON=C1C[C@@H](O)[C@@H](O)[C@@H]2[C@@H]3C(=O)N(C(C)(C)C)C(=O)[C@@H]3CC[C@H]12 -0.342
O=C(NN=C1C[C@@H](O)[C@@H](O)[C@@H]2[C@@H]3C(=O)N(C[C@@H]4CCCO4)C(=O)[C@@H]3CC[C@H]12)OCc1ccccc1 0.284
COc1cccc([C@H]2Oc3ccc(OC)cc3C(=NO[C@@H](C)c3cn([C@H](CO)Cc4ccccc4)nn3)[C@@H]2O)c1 1.19
O=C1[C@H]2[C@H]3[C@H](O)[C@H](O)CC(=NOCc4ccccc4)[C@H]3CC[C@H]2C(=O)N1Cc1ccc2c(c1)OCO2 0.686
CC(C)CON=C1C[C@@H](O)[C@@H](O)[C@@H]2[C@@H]3C(=O)N(C4CCCCC4)C(=O)[C@@H]3CC[C@H]12 0.168
CC(C)(C)N1C(=O)[C@H]2[C@H]3[C@H](O)[C@H](O)CC(=NO[C@@H]4O[C@H](CO)[C@@H](O)[C@H](O)[C@H]4O)[C@H]3CC[C@H]2C1=O 1.01
COC(=O)[C@H](C)NC(=O)CCC1CC(OC(=O)NCCc2ccc(F)cc2)CC2(CCCC(COC(=O)NCCC(C)C)O2)O1 (some centres undefined) 0.0444
CC(=O)Nc1ccc([C@@H]2N[C@H](C(=O)O)CC[C@H]2C)cc1 -0.23
COc1ccc(O[C@H]2C=C[C@@H](c3ccccc3)O[C@@H]2CON=C(C)C)cc1 -0.541
CO[C@H]1COC(=O)[C@@H](Cc2ccccc2)NC(=O)[C@@H](C)COC(=O)CCC[C@@H]1C -0.155
CCOC(=O)NN=C1C[C@@H](O)[C@@H](O)[C@@H]2[C@@H]3C(=O)N([C@@H](C)c4ccccc4)C(=O)[C@@H]3CC[C@H]12 -0.011
CO[C@H]1COC(=O)CCC[C@@H](C)[C@H](OC)COC(=O)[C@@H]2CCCN2C(=O)CC=C[C@@H]1C -0.186
COc1cccc([C@H]2Oc3ccc(OC)cc3C(=NOC(C)CN3CCCCc4nc(C)c(C)cc43)[C@@H]2O)c1 (some centres undefined) 0.32
